Test systems include HCT-15 colon; HT29 colon; SNB-75 CNS; SNB-19 CNS; U251 CNS; PC-3 prostate; SK-MEL-5 melanoma; UACC-62 melanoma; LOX IMVI melanoma; SK-MEL-28 melanoma.
What all share (experiment): NCI-60 one-dose screen, 48 h (100 = growth as untreated, 0 = no growth, -100 = all killed)
What all share (details): 10 µM unless noted

This is part of a sample that, as a whole, favours compounds with a hit. Of some 83,000 tested, about 20% had one in any assay.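 For each line, cells grew in 96-well plates with the test compound present at a single concentration for 48 hours.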 Unmarked numbers belong to inactive results. Activity calls are given as the source filed them. How the source made its calls: active means growth percent below 10; inactive means the rest.

As for `Cc1ccc(C(CN(C)C)C(=O)c2ccccc2)cc1` (stereo not given), the growth is -12.1% (active) with HCT-15 colon; -34.3% (active) in the assay with HT29 colon; 54.1% in the assay on SNB-75 CNS; 85.7% in the assay on SNB-19 CNS; 41.7% with U251 CNS; 32.9% with PC-3 prostate. In addition, the growth in the assay on SK-MEL-5 melanoma is 64.1%; with UACC-62 melanoma, 6.99% (active); in the assay with LOX IMVI melanoma, -6.07% (active); with SK-MEL-28 melanoma, 50.7%.
Regarding `NC(N)=N/N=C/c1cccc(Cl)c1Cl`, the growth is 82.7% with HCT-15 colon; 24% in the assay with HT29 colon; 63.8% in the assay with SNB-75 CNS; 85.8% in the assay with SNB-19 CNS; 73.3% in the assay on U251 CNS; 89.2% in the assay on PC-3 prostate. For the same compound, the growth with SK-MEL-5 melanoma is 85.6%; in the assay on UACC-62 melanoma, 90.5%; in the assay with LOX IMVI melanoma, 76.4%; with SK-MEL-28 melanoma, 99.2%.
As for `CC(C)(C)c1nn(-c2ccccc2)c2c1C(=O)CSC(c1ccccc1Cl)N2` (stereo not given), the growth in the assay with HCT-15 colon was 25.1%; with HT29 colon, 18.5%; in the assay on SNB-75 CNS, -1.74% (active); in the assay with SNB-19 CNS, 39.8%; with U251 CNS it was 33.2%; in the assay with PC-3 prostate, 15.5%. Further, the growth in the assay with SK-MEL-5 melanoma is 11.6%; in the assay with UACC-62 melanoma it was 38.7%; in the assay with LOX IMVI melanoma it was 35.5%; in the assay on SK-MEL-28 melanoma it was 47.3%.
In the case of `CS(=O)(=O)c1ccc(C(=O)N/N=C/c2cccc3ccccc23)cc1`, the growth with HCT-15 colon is 49.8%; with HT29 colon it was 49.5%; in the assay on SNB-75 CNS, 89.7%; in the assay on SNB-19 CNS, 79.8%; in the assay on U251 CNS, 76.3%; with PC-3 prostate, 78.8%. Further, the growth in the assay on SK-MEL-5 melanoma is 67.2%; in the assay with UACC-62 melanoma, 61.6%; in the assay with LOX IMVI melanoma, 72.4%; in the assay on SK-MEL-28 melanoma, 89.4%.
Take `COc1ccccc1/C=C/C(=O)CCC(=O)O`: the growth with HCT-15 colon was 113%; in the assay on HT29 colon, 107%; in the assay with SNB-75 CNS it was 98.5%; with SNB-19 CNS, 114%; in the assay on U251 CNS, 107%; in the assay with PC-3 prostate, 94.5%. Moreover, the growth in the assay on SK-MEL-5 melanoma was 109%; with UACC-62 melanoma, 108%; with LOX IMVI melanoma, 99.8%; in the assay on SK-MEL-28 melanoma it was 110%.
Regarding `O=C1c2cccc3cccc(c23)C(=O)N1CCCCCCCCCCN1C(=O)c2cccc3cccc(c23)C1=O`, the growth was 102% in the assay on HCT-15 colon; 106% in the assay with HT29 colon; 80.8% in the assay on SNB-75 CNS; 104% in the assay with SNB-19 CNS; 100% in the assay on U251 CNS; 103% in the assay on PC-3 prostate. In addition, the growth in the assay with SK-MEL-5 melanoma is 102%; with UACC-62 melanoma, 99.8%; in the assay with LOX IMVI melanoma, 102%; in the assay with SK-MEL-28 melanoma it was 109%.
For `CCNC(=O)c1ccc2c(c1)nc(-c1ccc(Cl)cc1)n2-c1cc(C(C)(C)C)[nH]n1`, the growth is 45.2% with HCT-15 colon; 26% with HT29 colon; 34.2% in the assay on SNB-75 CNS; 60.5% in the assay with SNB-19 CNS; 46.5% in the assay on U251 CNS; 44% in the assay on PC-3 prostate. In addition, the growth in the assay with SK-MEL-5 melanoma was 11.5%; in the assay on UACC-62 melanoma, 38.6%; with LOX IMVI melanoma, 33.1%; in the assay on SK-MEL-28 melanoma, 41.6%.
For `O=C(CSc1nc2c(n1Nc1ccccc1)-c1ccccc1SC2)Nc1nccs1`, the growth was 87.5% in the assay on HCT-15 colon; 102% in the assay with HT29 colon; 69.7% in the assay with SNB-75 CNS; 99.4% with SNB-19 CNS; 93.8% in the assay with U251 CNS; 78.8% with PC-3 prostate. Moreover, the growth with SK-MEL-5 melanoma is 101%; in the assay on UACC-62 melanoma it was 83.3%; in the assay with LOX IMVI melanoma it was 97.1%; with SK-MEL-28 melanoma, 112%.
For `COC(=O)c1ccc2c(c1)nc(-c1ccc(Cl)cc1)n2-c1cc(C(C)(C)C)[nH]n1`, the growth was 69.5% with HCT-15 colon; 23% with HT29 colon; 47.3% in the assay on SNB-75 CNS; 78.3% in the assay with SNB-19 CNS; 38.2% with U251 CNS; 39% in the assay with PC-3 prostate. In addition, the growth was 25.9% in the assay with SK-MEL-5 melanoma, 45.7% in the assay with UACC-62 melanoma, 44.2% in the assay with LOX IMVI melanoma and 58% in the assay on SK-MEL-28 melanoma.
For `CNC(=O)c1c(NC(=O)c2ccc(C(C)C)cc2)sc2c1CCC(=O)C2`, the growth is -40.7% (active) in the assay with HCT-15 colon; 3.51% (active) in the assay with HT29 colon; -11.9% (active) with SNB-75 CNS; 8.7% (active) with SNB-19 CNS; -20.2% (active) in the assay with U251 CNS; -40% (active) in the assay with PC-3 prostate. Besides, the growth with SK-MEL-5 melanoma is -71.4% (active); in the assay on UACC-62 melanoma, -54.7% (active); with LOX IMVI melanoma, 1.13% (active); in the assay on SK-MEL-28 melanoma it was -32.1% (active).
With `CN1C(=O)C(C(=O)/C=C/c2ccccc2C(=O)O)C(=O)N(C)C1=O`, the growth in the assay with HCT-15 colon was 110%; in the assay on HT29 colon, 98.8%; in the assay on SNB-75 CNS, 86.7%; with SNB-19 CNS, 105%; with U251 CNS, 97%; in the assay with PC-3 prostate, 96.4%. Moreover, the growth with SK-MEL-5 melanoma is 108%; in the assay on UACC-62 melanoma it was 95%; in the assay on LOX IMVI melanoma, 94.7%; in the assay on SK-MEL-28 melanoma, 109%.
As to `CCOC(=O)c1cc(N)nc2ccccc12`, the growth was 107% in the assay with HCT-15 colon; 97.4% with HT29 colon; 112% with SNB-75 CNS; 106% in the assay on SNB-19 CNS; 103% in the assay on U251 CNS; 104% in the assay with PC-3 prostate. Moreover, the growth with SK-MEL-5 melanoma is 106%; with UACC-62 melanoma, 108%; in the assay on LOX IMVI melanoma it was 96.7%; in the assay on SK-MEL-28 melanoma, 123%.
As for `COc1nccc2c(Sc3ccccc3)nc(N)nc12`, the growth with HCT-15 colon was 100%; in the assay with HT29 colon it was 108%; in the assay on SNB-75 CNS, 84.5%; with SNB-19 CNS, 117%; in the assay on U251 CNS, 110%; in the assay on PC-3 prostate it was 84.7%. In addition, the growth in the assay on SK-MEL-5 melanoma was 99.2%; in the assay with UACC-62 melanoma it was 102%; with LOX IMVI melanoma it was 107%; with SK-MEL-28 melanoma, 106%.
Take `NS(=O)(=O)c1ccc(CCn2c(SCC(=O)N/N=C/c3cccnc3)nc3ccccc3c2=O)cc1`: the growth with HCT-15 colon was 83%; in the assay on HT29 colon, 109%; in the assay with SNB-75 CNS it was 90.8%; in the assay with SNB-19 CNS, 100%; with U251 CNS it was 87.7%; with PC-3 prostate, 83.8%. Further, the growth in the assay on SK-MEL-5 melanoma was 79.5%; with UACC-62 melanoma it was 84.5%; with LOX IMVI melanoma, 85%; in the assay on SK-MEL-28 melanoma it was 101%.

The values are drawn from PubChem BioAssay (NCI).
